Results published in PubChem BioAssay (NCI).
This is part of a sample that, as a whole, favours compounds with a hit. Of some 79,000 tested, about 15% had one in any assay. Activity calls are given as the source filed them. No stated cut-off is given here; in the data, active means growth inhibition above about 70%; inactive means the rest.

What was measured:
[1] = NCI Yeast Anticancer Drug Screen. Data for the rad50 strain (AID 155);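 further: 0% = growth of vehicle-only cultures of the same strain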; conditions: S. cerevisiae rad50 strain growth inhibition, active compounds read high; at 50.0 µM unless noted
Procedure, shortened: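 Relative growth inhibition (compound vs vehicle) was measured in yeast with a defined repair-gene alteration.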

[2] = NCI Yeast Anticancer Drug Screen. Data for the mec2-1 strain (AID 157); conditions: S. cerevisiae mec2-1 strain, active compounds read high; at 50.0 µM unless noted
Procedure, shortened: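 Compounds were applied to mec2-1 yeast cells. Their growth was then compared with that of vehicle-treated cultures to give growth inhibition.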

[3] = NCI Yeast Anticancer Drug Screen. Data for the sgs1 mgt1 strain (AID 161);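 further: 0% = growth of cultures given vehicle only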; conditions: S. cerevisiae sgs1 mgt1 strain, active compounds read high; at 50.0 µM unless noted
Procedure, shortened: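 Percent growth inhibition was derived by comparing compound-exposed mutant yeast with vehicle-exposed cultures. The strain carries alterations in DNA damage repair.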

[4] = NCI Yeast Anticancer Drug Screen. Data for the cln2 rad14 strain (AID 165);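 further: 0% = growth equal to vehicle treated cultures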; conditions: S. cerevisiae cln2 rad14 strain, active compounds read high; at 50.0 µM unless noted
Procedure, shortened: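 Strain: cln2 rad14 yeast, altered in cell cycle control and DNA damage repair. Read-out: growth inhibition vs vehicle.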

[5] = NCI Yeast Anticancer Drug Screen. Data for the bub3 strain (AID 167); conditions: S. cerevisiae bub3 mutant strain, active compounds read high; at 50.0 µM unless noted
Procedure, shortened: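 Screening used yeast with an engineered genetic alteration affecting cell cycle control. Compound-exposed cultures were compared with vehicle cultures, and reduced growth was taken as inhibition.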

[6] = NCI Yeast Anticancer Drug Screen. Data for the mlh1 rad18 strain (AID 175); conditions: S. cerevisiae mlh1 rad18 strain growth inhibition, active compounds read high; at 50.0 µM unless noted
Procedure, shortened: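 A repair-deficient yeast strain is exposed to test compound, and growth is scored relative to vehicle-treated controls.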

Measured: growth inhibition

O=[N+]([O-])c1ccc[nH]1
inactive: [1] -6.15% | [2] -9.95% | [3] -4.2% | [4] 15.3% | [5] 3% | [6] 2%

NC(=O)CSc1c2cc(O)ccc2nc2ccc(O)cc12
inactive: [1] -17.8% | [2] -6.95% | [3] -12.6% | [4] 37.5% | [5] -19.4% | [6] 26.7%

C[N+]1(C)N=C([O-])N(c2ccccc2Cl)C1=O
inactive: [1] 21.4% | [2] -27.4% | [3] -6.6% | [4] -37.5% | [5] 1.15% | [6] 18.1%

CCC(O)C(C)(C)[N+](=O)[O-] (stereo not given)
inactive: [1] 3.35% | [2] -3.25% | [3] -2.6% | [4] -2.05% | [5] -0.8% | [6] 0.35%

O=P(O)(O)OP(=O)(O)O
inactive: [1] -15.3% | [2] -15.1% | [3] -2.4% | [4] -12.1% | [5] -54.6% | [6] 25.8%

O=c1oc(-c2ccccc2)nc2c1sc1nc(-c3ccccc3)oc(=O)c12
active: [4] 79.8%
inactive: [1] 47.9% | [2] 30.7% | [3] 43.3% | [5] 24.6% | [6] 49.4%

CC(C)CCNc1ccccc1
inactive: [1] 1.55% | [2] -7.65% | [3] -9.85% | [4] -2.8% | [5] 3.55% | [6] 0.45%

Cc1ccc2c(c1)C(C(=O)N[C@@H]1C(=O)N3[C@@H]1SC(C)(C)[C@@H]3C(=O)O)OCCC2 (stereo not given in full)
inactive: [1] -5.1% | [2] -12.3% | [3] 16.2% | [4] 2.45% | [5] 0.65% | [6] -68.4%

O=C1NC(=O)C2(CCCC2)N1
inactive: [1] -9.4% | [2] 8.05% | [3] 2.8% | [4] -74% | [5] 7.45% | [6] -37.9%

CCCCC/C(=N\c1nc[nH]c1C(N)=O)OCC
inactive: [1] -29.9% | [2] -12.9% | [3] -37.9% | [4] -7.1% | [5] -27.8% | [6] -25.6%

CCC1NC(=O)C1NC(=O)OC (stereo not given)
inactive: [1] 23.6% | [2] -1.15% | [3] 22.6% | [4] 0.55% | [5] 12.6% | [6] 22.8%

CC(=O)OCC(O)CS(=O)c1ccc(C)cc1 (stereo not given)
inactive: [1] -6.25% | [2] 2% | [3] 0.4% | [4] -30.6% | [5] -16.1% | [6] 4.2%

Cc1ccc(C)n1CCCCCCCn1c(C)ccc1C
inactive: [1] -24.7% | [2] -3.5% | [3] 5.15% | [4] -22.8% | [5] 25.1% | [6] -9.8%

COc1ccc(CCNC(=O)[C@H]2CCCC[C@@H]2CCO)cc1OC
inactive: [1] 15.5% | [2] 10.6% | [3] -46.9% | [4] 3.25% | [5] -42.8% | [6] -9%

O=C1CSC(c2ccc(O)cc2)N1c1nncs1 (stereo not given)
inactive: [1] 0.4% | [2] -0.75% | [3] 16.8% | [4] -0.55% | [5] 5.6% | [6] 11.9%

CC(C)(C)C(C(=O)O)C(=O)O
inactive: [1] 11.2% | [2] 8% | [3] 0.45% | [4] -7.4% | [5] 5.2% | [6] 13.6%

CCCCCOC(=O)C#CC(=O)OCCCCC
active: [1] 99.8% | [2] 99.8% | [3] 99.7% | [4] 99.4% | [5] 99.8% | [6] 99.7%

CCC(SC(CC)(CC)C(=O)O)C(N)=O (stereo not given)
inactive: [1] -9.9% | [2] 0.05% | [3] -8.15% | [4] -23% | [5] -6% | [6] -8.1%

O=C(N(O)c1ccccc1Cl)C(O)(c1ccccc1)c1ccccc1
inactive: [1] 28.2% | [2] 16.6% | [3] 59.1% | [4] 37% | [5] 31.4%
active: [6] 75.5%

CC(=O)OC1CCC2(C)C(CCC3C2C(=O)C(OC(C)=O)C2(C)C3CC3OC4(CCC(C)CO4)C(C)C32)C1 (stereo not given)
inactive: [1] -10.5% | [2] -19.9% | [3] -11.2% | [4] 3.6% | [5] -23.9% | [6] -6.9%

CCOC(=O)c1c2ccc(/C=C/C(=O)OC)ccc-2c(C(=O)OCC)c1N
inactive: [1] -23.8% | [2] -24.4% | [3] -23.4% | [4] -23.2% | [5] -37.6% | [6] -4.35%

CCNc1ncnc2c1nnn2CC
inactive: [1] -5.55% | [2] -12.2% | [3] -15.8% | [4] -7.75% | [5] -27.4% | [6] 6.75%

O=[N+]([O-])c1cccc(Br)c1
inactive: [1] 25.9% | [2] 22.8% | [3] -10.7% | [4] -52.6% | [5] 3.45% | [6] 5.75%

NC(=O)C(=CN1CC(=O)NC1=S)C(N)=O
inactive: [1] -23.3% | [2] -23.4% | [3] -2.4% | [4] 9.85% | [5] -9.05% | [6] 17.1%

CCCCC1(CC)COC(=O)N(C)C1 (stereo not given)
inactive: [1] 10.8% | [2] 4.95% | [3] 0.65% | [4] -7.6% | [5] 18% | [6] 3%

O=[N+]([O-])c1cccc(Nc2nc(Cl)nc(Cl)n2)c1
inactive: [1] -0.65% | [2] 21% | [3] 5.25% | [4] -8.25% | [5] -18.8% | [6] -14.5%

CCN(Cc1ccccc1)c1nnnn1-c1ccccc1
inactive: [1] -2.5% | [2] -5.25% | [3] 8% | [4] 6.75% | [5] 12.1% | [6] -10.6%

CCCCCCCCCCCCSC(=S)c1c(C)[nH]n(CCCCCCCCCCCC)c1=O
inactive: [1] 39.9% | [2] 25.9% | [3] 42.3% | [4] 26.2% | [5] 21.9% | [6] 12.8%

OCC12OCC(C=CC1O)O2 (stereo not given)
inactive: [1] -13.2% | [2] 17.1% | [3] -4.65% | [4] 1.2% | [5] -0.15% | [6] -8.5%

O=c1ccn(C2OC(COC3CCCCO3)C(OC3CCCCO3)C2OC2CCCCO2)c(=O)n1-c1ccccc1 (stereo not given)
inactive: [1] 39.7% | [2] -4.8% | [3] 10.1% | [4] -1.4% | [5] -2.65% | [6] 5.25%

O=c1[nH]c2cc(Cl)ccc2nc1/C(=N\O)C(O)c1ccc([N+](=O)[O-])cc1 (stereo not given)
inactive: [1] 8% | [2] 14.2% | [3] -21.2% | [4] -24.6% | [5] -17.2% | [6] -5%

CC(=O)[CH-]C(=O)c1ccccc1.CC(=O)[CH-]C(=O)c1ccccc1.CC(C)CCCC(C)[C@H]1CCC2[C@@H]3CCC4C[C@@H]([O-])CC[C@]4(C)C3CC[C@@]21C.CC(C)CCCC(C)[C@H]1CCC2[C@@H]3CCC4C[C@@H]([O-])CC[C@]4(C)C3CC[C@@]21C.Cl.[Ti+4] (stereo not given in full)
inactive: [1] 14.4% | [2] 1.25% | [3] 21.4% | [4] -12.1% | [5] 25.6% | [6] -0.95%

O=C(O)CS(=O)c1ccc2c3c(cccc13)C(=O)c1ccccc1-2 (stereo not given)
inactive: [1] 14.7% | [2] -12.5% | [3] -38.5% | [4] -0.05% | [5] -30.8% | [6] 1.7%

O=C(N[C@@H](CSSC[C@H](NC(=O)OCc1ccccc1)C(=O)O)C(=O)O)OCc1ccccc1
inactive: [1] 15.6% | [2] 0.85% | [3] 9.2% | [4] -3.65% | [5] 2.7% | [6] 2.55%

C=C1C(=O)OC2/C=C(\C)C(O)CCC(C)(O)CC(OC(=O)/C(C)=C/C)C12 (stereo not given)
inactive: [1] 2.35% | [2] -5.45% | [3] -3.1% | [4] 17.4% | [5] 3.7% | [6] -1.9%

CN(CCOC(=O)Nc1ccccc1)N=O
inactive: [1] 9.35% | [2] -9.35% | [3] 0.75% | [4] -15.4% | [5] 7.7% | [6] -3%

O=C1c2ccccc2C(=O)N1CCCCCCCCCCN1C(=O)c2ccccc2C1=O
inactive: [1] 33% | [2] -10.3% | [3] 17.3% | [4] 2.75% | [5] -3.75% | [6] -7.15%

CC(C)(C)C1C=C(Sc2ccccc2)C(=O)O1 (stereo not given)
inactive: [1] 28.8% | [2] 7.3% | [3] 6.25% | [4] 1.8% | [5] 61.2% | [6] 30.1%

O=C(c1ccc(-c2ccccc2)cc1)c1ncc(-c2ccc(-c3ccccc3)cc2)[nH]1
inactive: [1] 15.5% | [2] 10.7% | [3] 17.1% | [4] -4% | [5] 19.1% | [6] 21.3%

COCc1cccc2ccnc(COC)c12
inactive: [1] -8.2% | [2] 2.45% | [3] 5.95% | [4] 9.4% | [5] -8.35% | [6] 5.25%
